Shown are actives, neighbours in structure and some others; about 21% of the full set was active somewhere.
NS1 inh: blocks influenza NS1 protein function; Potency, µM (doses to about 46.1 µM), for the others: at the top dose activity, positive = more growth; 270,000 compounds, 0.4% hits; calls by dose curve; also: potency is read from the fitted curve at half-maximal effect; actives are rising curves; nearly all actives have a fitted effect of over 50% in size
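S. cerevisiae expressing influenza A NS1, grown in glucose, washed, then diluted 1:100 into pH 6.0 -URA galactose medium with 23 nl compound. Growth recovery read as OD600; NS1-free strain serves as control.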
Pf growth 48h: inhibits P. falciparum growth in the first generation, 48 h | P. falciparum luciferase growth in erythrocytes, 48 h | Potency, µM (series often up to 28.7 µM), for the others: top-dose activity change, negative = inhibition, hits mostly inhibitors | 310,000 compounds, 5.9% hits; also: potency is read from the fitted curve at half-maximal effect; % is scaled to controls: 0 for no effect and ±100 for the full control effect
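Parasite viability was followed by luminescence of a genomically integrated firefly luciferase. Cultures held 0.1% parasitemia at 2% hematocrit (final), incubated under 5% CO2 at 37 C.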
Shiga inhibitor: inhibitors of Shiga toxin in Vero cells; Vero cells, Shiga toxin protein synthesis inhibition reporter; inhibition, % at 38.7 µM; 290,000 compounds, 9.2% hits; in the data active = inhibition mostly above about 28%, no sharp cut-off; inactive = mostly below about 43%; also: 0% is about no effect
Pf growth 96h: P. falciparum growth inhibition at 96 hours; 320,000 compounds, 6.9% hits; Potency, µM (titrated, usually from 28.7 µM), for the others: at the top dose activity change, negative = inhibition, most hits filed as inhibitors; P. falciparum luciferase reporter growth, 96 h; AID 504834; also: potency is read from the fitted curve at half-maximal effect; % is scaled to controls: 0 for no effect and ±100 for the full control effect
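Readout is luminescence from an integrated firefly luciferase in P. falciparum. Red cells, 2% hematocrit and 0.05% parasitemia final, were cultured with compound through two parasite generations (96 hours) at 37 C, 5% CO2.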
CHX counter: affects cycloheximide protein synthesis inhibition readout, counter-screen; cell reporter, cycloheximide protein synthesis inhibition counterscreen; max response, %; 300,000 compounds, 12% hits; in the data active = max response mostly above about 13%, no sharp cut-off; inactive = mostly below about 14%; also: read at 38.3 µM for the half of the compounds with a filed dose; 0% is about no effect
An asterisk follows results filed as active; i = inactive; ? = inconclusive; nt = not tested or not shown; [ ] = dose if it differs, or a comment. Unless noted, calls follow the shape of the dose curve; as a rule, active = well fitted inhibition curve with a large enough effect; inconclusive = small, poorly fitted or top-dose-only effect, or another doubt; inactive = no such curve, though single readings can be large or run the other way.

SMILES	NS1 inh	Pf growth 48h	Shiga inhibitor	Pf growth 96h	CHX counter
COc1cc(/C=N\n2cnnc2)ccc1OCC(=O)Nc1ccc(C)cc1	-4%	0%	16	21%	-2
CN(c1ccccc1)S(=O)(=O)c1ccc(Cl)c(C(=O)Nc2ccncc2)c1	nt	-27%	nt	?	nt
Cc1nc([N+](=O)[O-])c(C(=O)OCc2ccc(C#N)cc2)n1C	nt	14%	-1	?	6
CN(C)c1ccc(CNc2nc3ccccc3s2)cc1	-11%	137%	68*	-6%	34*
CCOC(=O)c1cnc2c(ccc3ccccc32)c1Cl	-9%	?	121*	1%	21*
Cc1ccc(CNC(=O)Nc2ccc(C)cc2)cc1	4%	52%[5.75 µM]	61	50%	22*
CC(=O)Cc1nsc(NC(=O)c2ccc(Br)o2)n1	-4%	27%	32	?	-3
CCOC(=O)C1CCCN(C(=O)c2ccc3c(c2)OCO3)C1 (centres undefined)	4%	-15%	-5	nt	8
S=C(Nc1ccccc1Cl)N1CCCCCC1	nt	9%	7	11%	6
O=C(CN1C(=O)S/C(=C\c2cccc(Cl)c2)C1=O)NCCCn1ccnc1	-1%	14%	-2	34%	-5
CC(=O)N(CCP(=O)(c1ccccc1)c1ccccc1)Cc1ccco1	2%	-9%	36	9.3µM*	14
CC(C)n1cc(CN2CCN(CCc3ccccc3)C(CCO)C2)cn1 (centres undefined)	-2%	16%	30	15µM*	-1
CCc1ccc(C(=O)NCc2ccc(Cl)cc2Cl)cc1	-32%	1%	47	3%	14
COc1ccccc1CN1CCC(n2nccc2NC(=O)CCCc2ccccc2)CC1	8%	?	-6	2%	-3
NC(N)=NCCC[C@H](NC(=O)c1ccccc1)C(=O)Nc1ccc([N+](=O)[O-])cc1	nt	nt	-6	nt	-7
CCOc1ccc(S(=O)(=O)N(CC)CC(=O)NC2CC2)cc1	8%	?	-3	-26%	-2
Cc1ccc(C(=O)c2cc(C)sc2NC(=O)CN2CCN(C(=O)c3ccco3)CC2)cc1	-4%	1.3µM*	-12	7%	-4
Nc1nc(CSc2ccccn2)nc(Nc2ccccc2)n1	3%	261%	70*	nt	33*
CC(C)CCn1nnnc1CN1CCN(C(c2ccccc2)c2ccccc2)CC1	nt	6.6µM*	-8	-44%	2
CCCc1ccc(-c2cc(N)n[nH]2)cc1	8%	nt	27	104%	30*
Cc1cccc(/C=N/NC(=O)c2ccc(F)cc2)n1	-8%	?	40*	32%	20*
COc1cc(CN2CCC(Cc3ccccc3)CC2)cc(OC)c1OC	3%	?	-8	9.3µM*	-1
CS(=O)(=O)c1ccc(-n2c(=O)n(Cc3ccccc3)c(=O)c3[nH]cnc32)cc1	3%	?	-4	8%	-4
CC(C)c1nc2c(c(=O)c3ccccc3n2C)c(=O)n1CCc1ccccc1	1%	?	-10	4.7µM*	-2
O=C(CCc1ccccc1)N/N=C/c1cccc([N+](=O)[O-])c1	-1%	-21%	22	?	10
SMILES	NS1 inh	Pf growth 48h	Shiga inhibitor	Pf growth 96h	CHX counter
O=C(NCCCC(NC(=O)OCc1ccccc1)C(=O)O)OCc1ccccc1 (centres undefined)	?	4%	-4	6.6µM*	-2
Cc1scc(C(=O)O)c1-c1c(C(=O)O)csc1C	13%	2%	-5	6%	-3
CCOC(=O)C1CCCN(C(=S)NC(=O)/C=C/c2ccc(F)cc2)C1 (centres undefined)	10%	?	-4	1%	19
O=C(Nc1ccc2c(c1)OCCO2)C1CCN(C(=O)c2ccccc2)CC1	-3%	43%	106*	?	21*
CCc1cc(C=NC2CCCCC2)c(O)s1	-3%	9%	119*	?	66*
C#CCOc1ccc2c3c(c(=O)oc2c1)CCCC3	-40%	36%	nt	308%	14*
Cc1cccc(-c2nnc(SCC(=O)c3ccc(O)cc3O)n2C)c1	4%	-7%	-5	-25%	4
O=C(N/N=C/C(Br)=C\c1ccccc1)c1ccco1	-68%	2.6µM*	47*	4.1µM*	46*
COc1cc(C)nc(N2CCCC(C(=O)NC3CCC(C)CC3)C2)n1 (centres undefined)	?	28%	123	2.9µM*	32*
C#CCOCCOCCOCCNc1nc(N2CCN(C(=O)Cn3cc(CCCCN)nn3)CC2)nc(N2CCN(C(=O)[C@H](C(C)C)n3cc(CCO)nn3)CC2)n1	-20%	12%	-14	0%	-5
Cc1cccc(S(=O)(=O)Nc2ccc(-c3nc4ccc(C)cc4s3)cc2)c1	18%	285%	74*	i	83*
Cc1cc2c(s1)c1cnn(Cc3ccc(S(C)(=O)=O)cc3)c(=O)c1n2C	nt	nt	6	nt	10
CN1CCN(S(=O)(=O)c2ccc(C(=O)Nc3ccccc3)cc2)CC1	?	nt	63*	-28%	19*
O=C(NCC1(N2CCOCC2)CCCCC1)c1ccc(Cl)c(S(=O)(=O)NCc2ccco2)c1	-8%	6.6µM*	-8	26%	8
Cc1cc(NC(=O)c2ccc(F)cc2F)n(-c2nc3ccccc3[nH]2)n1	2%	59%	1	32%	11
COc1ccc(N2C(=O)CSC23C(=O)N(CC(=O)NC2CCCC2)c2ccccc23)cc1 (centres undefined)	-11%	-5%	-4	8.3µM*	-3
O=C(NCCn1ccc2ccccc21)c1ccc2c(c1)OCO2	-1%	59%	64*	29%	40*
Cc1ccc(NC(=O)COC(=O)Cn2cnc3ccccc32)cc1S(=O)(=O)N(C)C	13%	-9%	-1	?	-5
CCOc1ccc(NC(=O)Nc2cc(C)ccc2F)cc1	-11%	nt	54*	-9%	34*
Cc1ccc(C(=O)CSc2nnc(-c3ccco3)o2)o1	1%	32%	56*	nt	40*
Cc1[nH]c2c(ccc3ccccc32)c1C1C(CCN)C1(C)C (centres undefined)	3%	10µM*	-15	nt	-2
CCCCn1c(CCC)nc([N+](=O)[O-])c1Sc1ccc(Cl)cn1	-14%	10µM*	18	15µM*	1
CC(C)(C)c1ccc(C(=O)c2c[nH]c(C(=O)NCc3cccnc3)c2)cc1	11%	8.3µM*	23	5.2µM*	20*
Cc1ccc(C)c(OCC(=O)N(C)CC(=O)Nc2ccc(Cl)c(C(F)(F)F)c2)c1	nt	12µM*	nt	?	nt
Cc1nc(C)c(C(=O)Nc2ccccc2)s1	-7%	49%	35	-5%	8
SMILES	NS1 inh	Pf growth 48h	Shiga inhibitor	Pf growth 96h	CHX counter
Cc1cc(NC(=O)c2c(F)cccc2Cl)no1	6%	0%	56*	82%	13*
Nc1c(Cl)cc(C2=NCCn3c2c2ccc(C(F)(F)F)cc2[n+]3[O-])cc1Cl	nt	-79%	nt	?	nt
O=C(O)CCN1C(=O)c2ccc(NC(=O)Cc3ccc(Cl)cc3)cc2C1=O	-3%	10%	-3	?	-4
COc1ccc2cc(C(c3nnnn3Cc3ccccc3)N3CCCCCC3)c(=O)[nH]c2c1 (centres undefined)	-2%	?	26	?	-2
CCOc1ccc(CCNC(=O)COC(=O)c2cc(OC)cc(OC)c2)cc1OCC	nt	13%	-22	-13%	-1
COc1ccc(-c2csc(NC(=O)c3ccccc3F)c2C(=O)O)cc1	-70%	53%	59*	?	36*
C=CCOC(=O)C1=C(C)NC(SCC(=O)N(CC)CC)=C(C#N)C1c1ccco1 (centres undefined)	-13%	13µM*	-11	nt	2
